Results: the supplement of paper PMC11219838
A number with no mark means an inactive call.

These compounds were tested on Meloidogyne hapla J2 (assay: proportion of mobile M. hapla J2 relative to DMSO control (fraction of DMSO control); higher = more viable, less nematicidal, active = 0.7 or less). Details: 60 µM; 5 days; temperature: 20 °C.
Procedure: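 DODA library (846 commercial 1,3,4- and 1,2,4-oxadiazole compounds plus commercial nematicide controls) screened at a single dose of 60 µM (0.6% DMSO) in 96-well plates, two biological replicates. Read-outs: C. elegans N2 L1 survival/reproduction score at day 6, 20 °C (0: 0-10 worms, 1: 11-20, 2: 21-50, 3: >50, 4: overgrown/starved). C. elegans daf-2 dauer, D. dipsaci and M. hapla J2 mobility at day 5, 20 °C, and P. penetrans mobility at day 5, 20 °C, each relative to DMSO controls. M. hapla egg hatching at day 12, 25 °C, relative to the mean of 8 DMSO wells on the same plate.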

Compound | proportion of mobile M. hapla J2
COc1ccc(C)cc1NC(=O)CSc1nnc(-c2ccc(Br)cc2)o1 | 0.938
COc1ccc(-c2nnc(SCC(=O)Nc3ccccc3F)o2)cc1 | 1.04
COc1ccccc1-c1nc(-c2cccc(Br)c2)no1 | 1.04
Cc1ccc(CSc2nnc(-c3ccco3)o2)cc1 | 0.628 (active)
CC(=O)Nc1ccc(-c2nc(-c3ccccc3)no2)cc1 | 0.961
O=C(CSc1nnc(-c2cccc3ccccc23)o1)c1ccc(F)cc1 | 0.912
COc1ccccc1-c1nc(-c2ccccc2)no1 | 1
Clc1cc(Br)ccc1OCc1nc(-c2ccccc2)no1 | 0.818
CC(=O)c1cccc(NC(=O)CSc2nnc(-c3ccccc3)o2)c1 | 0.937
COc1ccc(-c2nnc(SCC(=O)c3ccc4ccccc4c3)o2)cc1 | 1.03
COc1ccc(-c2noc(-c3ccc(Cl)cc3)n2)cc1 | 0.983
Cc1ccc(OCc2nc(-c3ccc(Cl)cc3)no2)cc1 | 0.901
O=C(Nc1ccc(-c2noc(-c3ccccn3)n2)cc1)c1cccc(Cl)c1 | 0.87
N#Cc1ccc(CSc2nnc(-c3ccncc3)o2)cc1 | 0.972
CC(=O)Nc1cccc(-c2nnc(SCc3ccccc3)o2)c1 | 0.976
Clc1ccc(-c2nc(-c3cccnc3)no2)c(Cl)c1 | 1.04
COc1cccc(-c2nc(-c3ccc(Cl)cc3)no2)c1 | 1.04
Cc1cnc(NC(=O)CSc2nnc(-c3cccc(Cl)c3)o2)s1 | 0.97
Fc1ccccc1-c1nc(-c2ccc(Cl)cc2)no1 | 0.956
COc1ccc(-c2nnc(SCC(=O)Nc3cc(Cl)ccc3C)o2)cc1 | 0.904

Compound | proportion of mobile M. hapla J2
COc1ccc(-c2noc(-c3cc(C)ccc3C)n2)cc1 | 0.916
O=C(CSc1nnc(-c2cccc(Cl)c2)o1)Nc1nccs1 | 0.894
O=C(c1ccccc1-c1nc(-c2ccccc2)no1)N1CCCCC1 | 1.06
Cc1ccc(-c2noc(-c3ccccc3C(=O)N3CCC(C)CC3)n2)cc1 | 0.999
Cc1ccc(CSc2nnc(-c3ccco3)o2)c(C)c1 | 0.687 (active)
CCOc1ccccc1-c1nnc(SCC(=O)NC(C)CC)o1 (stereo not given) | 0.951
N#Cc1ccccc1CSc1nnc(-c2ccco2)o1 | 0.859
CCc1ccc(OCc2nc(-c3ccc(C)cc3)no2)cc1 | 1.04
COc1ccccc1OCc1nc(-c2ccc(Cl)cc2)no1 | 1.01
O=C(CSc1nnc(-c2ccc(Br)cc2)o1)NC1CCCCC1 | 1.04
COc1cccc(-c2nnc(SCC(=O)Nc3ccccc3)o2)c1 | 1.03
COc1ccccc1NC(=O)CSc1nnc(-c2cccc3ccccc23)o1 | 0.811
Cc1ccc(-c2nc(-c3ccccc3)no2)cc1Cl | 0.996
COc1ccc(-c2noc(CSc3nc4cc(C)ccc4[nH]3)n2)cc1 | 0.861
COc1cccc(-c2noc(COc3ccc(C)cc3)n2)c1 | 0.769
Cc1[nH]c2ccc(-c3nnc(SCC(=O)NCc4ccc(F)cc4)o3)cc2c1C | 0.865
O=C(Nc1cccc(-c2noc(COc3ccccc3)n2)c1)c1cccs1 | 0.847
Cc1cc(OCc2nc(-c3ccncc3)no2)cc(C)c1Cl | 0.78
CCOc1cc(C#N)ccc1OCc1nc(-c2cccs2)no1 | 1.07
COc1ccccc1-c1noc(-c2ccccc2C)n1 | 0.962
